About 83,000 compounds went through this panel and 20% of them were active in at least one assay; those are over-represented in the sample as a whole.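 Step 1: grow cells in 96-well plates. Step 2: add test compound at a single concentration. Step 3: incubate 48 h. Step 4: record percent growth.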 Unmarked numbers belong to inactive results. The source made the active and inactive calls. Rule for the calls: active = growth percent below 10; inactive = the rest.
How the values were obtained:
Assay in all cases: NCI-60 one-dose screen, 48 h (100 = growth as untreated, 0 = no growth, -100 = all killed)
Details in all cases: 10 µM unless noted
SR leukemia = tested on: SR leukemia
RPMI-8226 leukemia = tested on: RPMI-8226 leukemia
OVCAR-8 ovarian = tested on: OVCAR-8 ovarian
OVCAR-5 ovarian = tested on: OVCAR-5 ovarian
OVCAR-4 ovarian = tested on: OVCAR-4 ovarian
SK-OV-3 ovarian = tested on: SK-OV-3 ovarian
IGROV1 ovarian = tested on: IGROV1 ovarian
OVCAR-3 ovarian = tested on: OVCAR-3 ovarian
HS 578T breast = tested on: HS 578T breast
NCI/ADR-RES ovarian = tested on: NCI/ADR-RES ovarian
T-47D breast = tested on: T-47D breast
BT-549 breast = tested on: BT-549 breast
MDA-MB-435 melanoma = tested on: MDA-MB-435 melanoma
SW-620 colon = tested on: SW-620 colon
MCF7 breast = tested on: MCF7 breast
HCT-116 colon = tested on: HCT-116 colon
HCC-2998 colon = tested on: HCC-2998 colon
KM12 colon = tested on: KM12 colon

Row | SMILES | growth (SR leukemia) | growth (RPMI-8226 leukemia) | growth (OVCAR-8 ovarian) [%] | growth (OVCAR-5 ovarian) | growth (OVCAR-4 ovarian) | growth (SK-OV-3 ovarian) | growth (IGROV1 ovarian) | growth (OVCAR-3 ovarian) | growth (HS 578T breast) | growth (NCI/ADR-RES ovarian) | growth (T-47D breast) | growth (BT-549 breast) | growth (MDA-MB-435 melanoma) | growth (SW-620 colon) | growth (MCF7 breast) | growth (HCT-116 colon) | growth (HCC-2998 colon) | growth (KM12 colon)
1 | Cc1ccc(S(=O)(=O)n2cc(C3C(Cl)C(=O)N3c3ccc(N4CCOCC4=O)cc3)c3ccccc32)cc1 (configuration not stated) | 24.6% | 21.6% | 55.5 | 78.5% | 52.4% | 93.9% | 72.6% | 30.4% | 41.8% | 32.6% | 51% | 48.3% | -21.2% (active) | 26.1% | 20.8% | 16.5% | 86.6% | 85.6%
2 | COc1ccc(NC(=O)c2sc3nc4c(cc3c2N)CCCC4)cc1 | 1.36% (active) | 14.8% | 25.5 | 78.8% | 57.3% | 39.4% | 53.8% | 11.1% | 43.4% | 5.47% (active) | 32.4% | 51.3% | -20.9% (active) | 36.7% | 19.2% | 30.3% | 52.8% | 25.8%
3 | CN1C(=O)N(C)C2C1NC(=S)N2/N=C/C=C/c1ccccc1[N+](=O)[O-] (configuration not stated) | 15.2% | 2.85% (active) | 36.3 | 74.9% | 51.1% | 27% | 44.3% | 8.13% (active) | 17.1% | 29.1% | 22.4% | 68.1% | -61.7% (active) | 22.7% | 18.7% | 19.5% | 60.5% | 26.7%
4 | CCCCCCCCCCCCCCCCCCOc1ccccc1CC(=O)NCC[N+]1(C)CCOCC1 | 18.2% | -4.77% (active) | 67.8 | 26.3% | 71.7% | 81.2% | -67.2% (active) | 67.3% | 67.4% | 103% | 62.3% | 39.8% | 76% | 79.2% | 69% | 61.8% | 31.1% | 5.07% (active)
5 | N#Cc1nc(-c2ccc(F)cc2)oc1S(=O)(=O)N1CCN(c2ccc(F)cc2)CC1 | 6.45% (active) | 46.5% | 71.4 | 111% | 105% | 118% | 76% | 91% | 107% | 94.7% | 85.8% | 103% | 86.8% | 19% | 40.9% | 46.7% | 109% | 102%
6 | CC(=O)N(Cc1ccccc1)c1nc2ccc(O)c(CN(C)C)c2s1 | 106% | 95.2% | 103 | 100% | 97.6% | 104% | 93.9% | 105% | 92.6% | 93.5% | 85.2% | 96.6% | 99.7% | 94.7% | 87.8% | 102% | 105% | 102%
7 | COc1ccc(-c2nnc(SCC(=O)Nc3ccc(/C(C)=N\O)cc3)n2-c2ccccc2)cc1OC | 95.4% | 91.6% | 42.7 | 97% | 103% | 4.74% (active) | 70.9% | 82% | 42.8% | 90.6% | 68% | 65.2% | 104% | 115% | 69.2% | 69.2% | 94% | 106%
8 | COc1cc(/C=C\c2cc(/C=C\c3ccc(O)c(OC)c3)n(C(=O)CNc3ccc(Cl)cc3)n2)ccc1O | 3.39% (active) | 17.4% | 28.2 | 86.9% | 56.6% | 21.1% | 36.7% | 22.9% | 30% | 21% | 31% | 24.3% | -7.11% (active) | 24.9% | 13.8% | 7.69% (active) | 48.6% | 20.2%
9 | CN1CCN(C(=O)c2cc(-c3ccc4ncnc(N5CCc6cc(F)c(Cl)cc65)c4c3)cnc2N)CC1 | 14.7% | -25.7% (active) | 10.3 | 9.22% (active) | -12.7% (active) | 10.9% | -33.4% (active) | -42.8% (active) | -17.2% (active) | 8.74% (active) | -1.85% (active) | -20.4% (active) | -2.06% (active) | 4.9% (active) | 4.21% (active) | -30.3% (active) | -7.55% (active) | 10.7%

Reference: PubChem BioAssay (NCI)
